Data reported in PubChem BioAssay AID743335 (Broad Institute, 2014).
Calls of active or inactive are those of the source.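 The calls were made as follows: active = cell killing, with a fitted half-maximal concentration at or below twice the top valid dose tested; inconclusive = flat curve with moderate signal loss, or a poor fit; inactive = effect in the rising direction, plus the rest.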

Assay: cell viability loss in HEK293T cells – ATP luminescence, dry powder, set 11, cytotoxicity control, dose response (AID 743335)
Details: ATP luminescence (CellTiter-Glo), 72 h; series mostly up to 15 µM; activity change, negative = cytotoxicity: at the top concentration

Structure (SMILES) | activity change, negative = cytotoxicity
CCN(CC)c1ccc(S(=O)(=O)N(C)C)cc1C(=O)Nc1ncc(C)s1 | -14.2% (inactive)
COc1ccc2sc(NC(=O)c3cc(S(=O)(=O)N(C)C)ccc3N3CCCC3)nc2c1 | 4.68% (inactive)
CN(C)S(=O)(=O)c1ccc(N2CCCC2)c(C(=O)Nc2cccc(F)c2)c1 | -17.6% (inactive)
Cc1cnc(NC(=O)c2cc(S(=O)(=O)N(C)C)ccc2C2CCCC2)s1 | -12.9% (inactive)
Cc1cnc(NC(=O)c2cc(S(=O)(=O)N(C)C)ccc2N2CCC2)s1 | 0.864% (inactive)
COc1cccc2sc(NC(=O)c3cc(S(=O)(=O)N(C)C)ccc3N3CCCC3)nc12 | -2.09% (inactive)
CN(C)S(=O)(=O)c1ccc(N2CCCC2)c(C(=O)Nc2nc3ccccc3s2)c1 | -6.3% (inactive)
Cc1csc(NC(=O)c2cc(S(=O)(=O)N(C)C)ccc2N2CCCC2)n1 | -9.89% (inactive)
Cc1ccc(NC(=O)c2cc(S(=O)(=O)N(C)C)ccc2N2CCCC2)cc1 | -8.27% (inactive)
CN(C)S(=O)(=O)c1ccc(N2CCCC2)c(C(=O)Nc2nccs2)c1 | 0.72% (inactive)
CN(C)S(=O)(=O)c1ccc(N2CCCC2)c(C(=O)Nc2ccccc2)c1 | -12.8% (inactive)
COc1ccc2nc(NC(=O)c3cc(S(=O)(=O)N(C)C)ccc3N3CCCC3)sc2c1 | -15.4% (inactive)
CN(C)CCCN(Cc1cc2ccccc2[nH]c1=O)C(=O)NCc1ccccc1 | -7.88% (inactive)
Cc1cnc(NC(=O)c2cc(S(=O)(=O)N3CCCCC3)ccc2N2CCCC2)s1 | 2.61% (inactive)
Cc1cnc(NC(=O)c2cc(S(=O)(=O)N3CCCC3)ccc2N2CCCC2)s1 | -2.37% (inactive)
Cc1cnc(NC(=O)c2cc(S(=O)(=O)N(C)C)ccc2N2CCCC2)s1 | -25.8% (inactive)
Cc1cnc(NC(=O)c2cc(S(=O)(=O)N(C)C)ccc2N(C)C)s1 | -17.5% (inactive)
CN(C)CCCN(Cc1cc2ccccc2[nH]c1=O)C(=O)Nc1ccccc1 | -18.9% (inactive)
Cc1cnc(NC(=O)c2cc(S(=O)(=O)N3CCOCC3)ccc2N2CCCC2)s1 | -2.27% (inactive)
